# Bioassay records: PubChem BioAssay, several laboratories
# EWS-Fli inh = inhibitors of EWS/Fli oncoprotein transcriptional activity; A673 NR0B1-luciferase reporter, viability-normalised; inhibition, % at 12.6 µM; 350,000 compounds, 0.67% hits;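 active = mean inhibition of at least 50% after viability correction, with every replicate also passing that limit; inconclusive = mean reaches 50% but only one of two replicates passes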;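 also: firefly luciferase signal divided by Alamar Blue viability fluorescence both relative to DMSO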
# LGR2 antag = blocks bursicon-induced cAMP signaling via Drosophila LGR2 | HEK293 LGR2, CRE-luciferase, bursicon-stimulated, 4 h | inhibition, % at 9.99 µM | 380,000 compounds, 0.35% hits | AID 720647;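 active = drop in luminescence signal, shown as inhibition above about 50% in the replicate tests, limit read from the data, passing the limit was not always enough; inconclusive = probably only some replicates passing the limit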;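 also: agonist challenge used bursicon conditioned medium at about half maximal strength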
# TWEAK-Fn14 inh = TWEAK-Fn14 signaling inhibition | inhibition, % at 10 µM | TWEAK-stimulated Fn14 reporter cells, luciferase luminescence, 8 h | AID 1159606 | 360,000 compounds, 2% hits; in the data active = inhibition above about 50%
# EBV LMP1 NFkB = inhibitors of Epstein-Barr LMP1-induced NF-kappaB reporter. LMP1-induced NF-kappaB luciferase reporter cells, luminescence. inhibition, % at 12.5 µM. 350,000 compounds, 0.69% hits; in the data active = inhibition above about 41%; inconclusive = no clear call, values can overlap the other calls;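 also: 0% = neutral control wells and 100% = reference inhibitor control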
# TROY signal inh = TROY signaling inhibition | Q293 LMP1-TROYcd NF-kB luciferase reporter, 4 h | inhibition, % at 10 µM | 360,000 compounds, 0.98% hits;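 active = compounds whose plate-normalised and pattern-corrected inhibition of the luciferase reporter signal at the single screening dose is 50% or more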
# The depositor's hits bear a star; ? = inconclusive; . = no result given; ! = not confirmed by another sample. Compounds with a hit are over-represented: about 2.5% of the library has one in this group of screens.
SMILES,EWS-Fli inh,LGR2 antag,TWEAK-Fn14 inh,EBV LMP1 NFkB,TROY signal inh
CC(=O)c1ccc(NCCC(=O)c2ccccc2)cc1,-30,-32,69*,-4,49
CC(=O)c1ccc(Nc2nc(-c3sc(C)nc3C)cs2)cc1,66*,97*,56*,10,17
O=C(COC(=O)c1ccc(S(=O)(=O)NCc2ccco2)cc1)Nc1ccccc1,-4,0,-35,-8,14
O=C(c1ccc(CS(=O)c2ccccc2Cl)o1)N1CCOCC1 (configuration not stated),2,3,3,-3,-16
O=C(Nc1nnc(SCC(=O)N2CCOCC2)s1)c1ccccc1,-3,14,71*,-2,73*
CCOc1ccccc1C1C(C(=O)OC)=C(N)OC2=C1C(=O)CCC2 (configuration not stated),.,.,4,8,-12
CCCCN(CCCNC(=O)c1ccc2c(c1)NC(=O)CN2C)c1ccccc1,37,91*,108*,-31,90*
CCS(=O)(=O)N[C@@H]1CC[C@@H](CC(=O)NC2Cc3ccccc3C2)O[C@@H]1CO,3,5,.,.,.
COc1ccccc1NC(=O)c1oc2ccccc2c1NC(=O)c1cc(OC)c(OC)c(OC)c1,60*,-19,-7,18,14
O=S(=O)(Nc1ccc(Cl)cc1NS(=O)(=O)c1ccccc1)c1ccccc1,-15,21,-4,0,51*
CCc1ccc(/C=C/C(=O)c2c(C)cc(C)[nH]c2=O)cc1,.,.,80*,31,44
CCC(=O)OC1c2ccccc2C(=O)N1Cc1ccccc1 (configuration not stated),10,-4,4,87*,-8
Cc1ccc(NC(=O)N2CCc3ccccc32)cc1,.,.,65*,-16,-17
COCCn1c(SCc2ccc(C(=O)OC)o2)nnc1-c1c[nH]c2ccccc12,0,16,-19,47*,3
c1ccc(CNc2ncnc3ccccc23)cc1,5,29,52*!,22,28
O=C(NCCc1ccc(F)cc1)c1coc(=O)c(Br)c1,39,-8,90*,-20,-7
Cc1ccc(/C=N/NC(=O)c2cc(-c3ccccc3)nc3ccccc23)o1,11,20,0,54*,-3
O=C(Nc1ccc(C(F)(F)F)cc1)N1[C@@H]2CNC[C@H]1C2c1ccc(-c2ccc(F)cc2)cc1 (some centres not stated),-11,-4,.,.,.
Cn1nc([N+](=O)[O-])c(C(C#N)c2ccccn2)c(Cl)c1=O (configuration not stated),1,5,-10,-1,-7
Cc1c(Cl)cccc1NC(=O)Cn1cc(C(F)(F)F)cc(Cl)c1=O,-9,-6,-33,3,-9
CCc1nnc(NC(=O)c2ccc(OCc3c(C)noc3C)c(OC)c2)s1,7,2,3,-6,0
CCN1[C@@H]2c3ccc(-c4ccccc4OC)c(=O)n3C[C@@H]2[C@@H](CO)[C@@H]1C(=O)NCCCN(C)C,-11,-8,.,.,.
CCOC(=O)c1c(NC(=O)/C=C/C(=O)O)sc(C)c1-c1ccc(C(C)(C)C)cc1,24,30,98*,-31,90*
Cc1ccsc1/C=N\NC(=O)c1n[nH]c2c1CCC2,.,78*,81*,35,41
CCc1nc2c(c(=O)[nH]1)C1(CCCC1)Cc1ccccc1-2,.,.,18,-12,0
SMILES,EWS-Fli inh,LGR2 antag,TWEAK-Fn14 inh,EBV LMP1 NFkB,TROY signal inh
CCC(=O)N(C)C[C@H]1Oc2cc(-c3ccc(C#N)cc3)ccc2S(=O)(=O)N([C@@H](C)CO)C[C@H]1C,-3,3,.,.,.
C[C@H]1CN([C@@H](C)CO)C(=O)c2cccc(NC(=O)Nc3cccc4ccccc34)c2O[C@H]1CN(C)Cc1ccc(Oc2ccccc2)cc1,19,31,.,.,.
CC(Nc1ccc2c(c1)OCCO2)C(=O)Nc1ccc2c(c1)OCO2 (configuration not stated),7,5,59*,37,50*
Cc1cccc(C)c1OCCNC(=O)C(=O)NCc1ccco1,56*,33,16,-5,14
Cc1ccccc1OCc1nnc(SCC(=O)Nc2ccc3c(c2)oc2ccccc23)n1C,.,.,-49,-9,-15
C[C@@H]1CCCCO[C@@H](CN(C)Cc2ccc(C(F)(F)F)cc2)[C@@H](C)CN([C@@H](C)CO)C(=O)c2cc(NS(=O)(=O)c3cn(C)cn3)ccc2O1,-1,-1,.,.,.
COc1ccc(-n2ncc3c(NCC(C)C)ncnc32)cc1,.,0,50*,7,31
COC(=O)c1cc(NC(=O)c2cc3ccccc3o2)cc(C(=O)OC)c1,8,0,-43,3,11
NS(=O)(=O)c1ccc(Oc2ccc(S(N)(=O)=O)cc2)cc1,-1,4,1,6,-16
C=C1C(C(=O)N2CCN(C)CC2)C1C(=O)N1CCN(C)CC1 (configuration not stated),3,-13,3,8,10
